Experiment in all cases: DAPPL (digital affinity profiling via proximity ligation, sequencing); 10 mM Tris-HCl pH 7.5, 50 mM NaCl, 1 mM DTT, 4% glycerol, room temperature, 30 min; GST-TFs on glutathione beads, 16-mer random dsDNA library, 0.1% formaldehyde crosslink after washing; high values mean tight binding
Assay [1] addresses T1, FEV (Homo sapiens, UniProt Q99581 1-238).
T1 sequence: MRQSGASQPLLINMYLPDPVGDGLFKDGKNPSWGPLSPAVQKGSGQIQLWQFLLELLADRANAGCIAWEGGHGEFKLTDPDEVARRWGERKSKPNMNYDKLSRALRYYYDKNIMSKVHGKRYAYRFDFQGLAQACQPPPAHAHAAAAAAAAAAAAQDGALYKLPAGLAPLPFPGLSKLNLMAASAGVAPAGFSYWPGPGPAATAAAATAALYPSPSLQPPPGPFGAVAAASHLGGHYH
The conditions noted are these: protein: recombinant; tags: N-terminal GST; dsDNA, one strand shown. A digest of the protocol:
(§1)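 Human transcription factors carrying a GST fusion were produced in yeast, bound to glutathione beads, tagged with DNA barcodes and pooled together with a tag-only sample. Each pool was held with 200 nmole of a random double-stranded 16-mer DNA library in Tris/NaCl/DTT/glycerol buffer for 30 min at room temperature, then washed, crosslinked in 0.1% formaldehyde, proximity-ligated with BsaI/T4 ligase (1 h, 37 °C), PCR-amplified and sequenced on an Illumina NextSeq500. Binding signal is the read frequency of each hexamer for a given factor divided by its frequency in the tag-only sample.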

Assay [2] concerns the target ETV5 (Homo sapiens, UniProt P41161 1-510). The following applies: protein: recombinant; tags: N-terminal GST; dsDNA, one strand shown. The essentials: as §1
Assay [3] addresses HSF1 (Homo sapiens, UniProt Q00613 1-529). The conditions noted are these: protein: recombinant; tags: N-terminal GST; chain copies: 3; dsDNA, one strand shown. A digest of the protocol: as §1
For assay [4], the target named is T2, SPIC (Homo sapiens, UniProt Q8N5J4 1-248).
T2 sequence: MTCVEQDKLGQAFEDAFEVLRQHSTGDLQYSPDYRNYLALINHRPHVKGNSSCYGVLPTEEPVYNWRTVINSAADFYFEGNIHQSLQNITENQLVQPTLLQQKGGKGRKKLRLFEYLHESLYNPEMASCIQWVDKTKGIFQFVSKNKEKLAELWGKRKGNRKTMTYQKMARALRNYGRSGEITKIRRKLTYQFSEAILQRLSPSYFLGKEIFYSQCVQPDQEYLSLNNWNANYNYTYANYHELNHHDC
The conditions noted are these: protein: recombinant; tags: N-terminal GST; dsDNA, one strand shown. The essentials:
as §1

Assay [5] has as its target ELF4 (Homo sapiens, UniProt Q99607 1-663). The following applies: protein: recombinant; tags: N-terminal GST; dsDNA, one strand shown. The essentials:
as §1

The target of assay [6] is T3, ELK4 (Homo sapiens, UniProt P28324-2 1-405).
T3 sequence: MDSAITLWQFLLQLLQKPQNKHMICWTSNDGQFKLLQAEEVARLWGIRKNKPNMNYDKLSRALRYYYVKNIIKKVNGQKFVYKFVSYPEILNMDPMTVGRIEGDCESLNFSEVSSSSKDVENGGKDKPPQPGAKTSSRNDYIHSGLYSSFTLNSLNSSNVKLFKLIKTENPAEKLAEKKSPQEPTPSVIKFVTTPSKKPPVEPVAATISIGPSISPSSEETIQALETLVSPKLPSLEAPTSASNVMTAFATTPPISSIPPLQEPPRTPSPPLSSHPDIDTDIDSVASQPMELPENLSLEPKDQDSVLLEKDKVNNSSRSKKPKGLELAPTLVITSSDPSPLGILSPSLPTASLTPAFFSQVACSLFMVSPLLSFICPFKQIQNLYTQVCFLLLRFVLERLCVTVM
The conditions noted are these: protein: recombinant; tags: N-terminal GST; dsDNA, one strand shown. A digest of the protocol:
as §1

Assay [7] addresses T4, ETV2 (Homo sapiens, UniProt O00321 1-342).
T4 sequence: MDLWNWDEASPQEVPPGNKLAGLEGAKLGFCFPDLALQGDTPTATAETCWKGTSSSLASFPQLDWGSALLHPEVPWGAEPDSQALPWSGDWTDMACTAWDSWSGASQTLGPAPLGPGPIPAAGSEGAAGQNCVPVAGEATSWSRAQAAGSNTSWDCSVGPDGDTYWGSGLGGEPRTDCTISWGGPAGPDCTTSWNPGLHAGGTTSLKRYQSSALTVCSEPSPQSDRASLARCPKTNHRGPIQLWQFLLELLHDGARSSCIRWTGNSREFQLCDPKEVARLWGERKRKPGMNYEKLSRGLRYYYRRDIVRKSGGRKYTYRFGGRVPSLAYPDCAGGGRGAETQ
The conditions noted are these: protein: recombinant; tags: N-terminal GST; dsDNA, one strand shown. A digest of the protocol: as §1

The target in assay [8] is T5, ELF3 (Homo sapiens, UniProt P78545 1-371).
T5 sequence: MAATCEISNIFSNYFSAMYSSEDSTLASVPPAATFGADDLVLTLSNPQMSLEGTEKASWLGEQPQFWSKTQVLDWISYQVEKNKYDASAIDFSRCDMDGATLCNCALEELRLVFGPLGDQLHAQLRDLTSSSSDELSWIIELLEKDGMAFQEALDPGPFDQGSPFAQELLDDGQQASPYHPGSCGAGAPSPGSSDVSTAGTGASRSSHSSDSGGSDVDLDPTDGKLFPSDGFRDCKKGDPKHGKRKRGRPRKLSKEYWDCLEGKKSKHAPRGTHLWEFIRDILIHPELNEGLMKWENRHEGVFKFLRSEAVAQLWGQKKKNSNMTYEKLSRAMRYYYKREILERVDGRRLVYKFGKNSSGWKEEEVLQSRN
The following applies: protein: recombinant; tags: N-terminal GST; dsDNA, one strand shown. The essentials:
as §1

For assay [9], the target named is CRX (Homo sapiens, UniProt O43186 1-299). The conditions noted are these: protein: recombinant; tags: N-terminal GST; dsDNA, one strand shown. A digest of the protocol:
as §1

In assay [10] the target is ETV1 (Homo sapiens, UniProt P50549 1-477). The conditions noted are these: protein: recombinant; tags: N-terminal GST; dsDNA, one strand shown. The essentials: as §1
In assay [11] the target is T6, ERF (Homo sapiens, UniProt P50548 1-548).
T6 sequence: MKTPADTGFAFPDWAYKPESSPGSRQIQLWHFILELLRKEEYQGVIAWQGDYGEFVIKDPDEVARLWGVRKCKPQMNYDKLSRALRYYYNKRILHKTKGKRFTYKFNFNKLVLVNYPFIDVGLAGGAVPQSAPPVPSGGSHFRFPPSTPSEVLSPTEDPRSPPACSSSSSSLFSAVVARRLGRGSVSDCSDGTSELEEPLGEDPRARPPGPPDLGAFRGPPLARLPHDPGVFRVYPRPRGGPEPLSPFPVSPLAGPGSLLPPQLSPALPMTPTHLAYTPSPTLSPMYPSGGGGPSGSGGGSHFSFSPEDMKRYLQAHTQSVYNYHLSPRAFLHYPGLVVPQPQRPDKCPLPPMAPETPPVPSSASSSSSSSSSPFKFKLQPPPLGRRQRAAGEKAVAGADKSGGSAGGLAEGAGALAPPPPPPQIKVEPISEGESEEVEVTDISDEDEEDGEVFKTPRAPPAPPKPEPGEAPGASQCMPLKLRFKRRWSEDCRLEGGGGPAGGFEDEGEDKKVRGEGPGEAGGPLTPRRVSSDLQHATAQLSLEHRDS
The following applies: protein: recombinant; tags: N-terminal GST; dsDNA, one strand shown. The essentials: as §1

For assay [12], the target named is T7, ETV3L (Homo sapiens, UniProt Q6ZN32 1-361).
T7 sequence: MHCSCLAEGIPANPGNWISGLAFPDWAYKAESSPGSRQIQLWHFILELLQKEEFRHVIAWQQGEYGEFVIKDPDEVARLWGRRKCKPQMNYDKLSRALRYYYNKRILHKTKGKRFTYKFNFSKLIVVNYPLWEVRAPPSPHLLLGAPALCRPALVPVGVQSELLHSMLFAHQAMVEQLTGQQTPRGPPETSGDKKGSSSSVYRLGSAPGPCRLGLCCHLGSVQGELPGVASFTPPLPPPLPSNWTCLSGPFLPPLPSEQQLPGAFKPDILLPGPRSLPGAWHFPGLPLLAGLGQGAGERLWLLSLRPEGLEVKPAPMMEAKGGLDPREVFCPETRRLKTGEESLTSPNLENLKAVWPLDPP
The following applies: protein: recombinant; tags: N-terminal GST; dsDNA, one strand shown. The essentials: as §1

Assay [13] has as its target T8, ETS2 (Homo sapiens, UniProt P15036 1-469).
T8 sequence: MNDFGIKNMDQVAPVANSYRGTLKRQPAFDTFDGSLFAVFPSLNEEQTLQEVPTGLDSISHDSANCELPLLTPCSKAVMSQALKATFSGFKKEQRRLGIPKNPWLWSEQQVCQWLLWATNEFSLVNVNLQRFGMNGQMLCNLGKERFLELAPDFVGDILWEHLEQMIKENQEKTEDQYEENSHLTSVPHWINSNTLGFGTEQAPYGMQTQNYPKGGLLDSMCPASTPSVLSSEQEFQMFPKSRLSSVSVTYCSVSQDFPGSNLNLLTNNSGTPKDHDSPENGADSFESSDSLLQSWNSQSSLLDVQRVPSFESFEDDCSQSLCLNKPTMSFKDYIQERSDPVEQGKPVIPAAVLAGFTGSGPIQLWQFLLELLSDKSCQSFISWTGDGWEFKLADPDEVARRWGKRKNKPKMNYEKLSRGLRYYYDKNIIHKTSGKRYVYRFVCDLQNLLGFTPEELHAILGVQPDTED
The conditions noted are these: protein: recombinant; tags: N-terminal GST; dsDNA, one strand shown. The essentials: as §1

Assay [14] concerns the target T9, SPDEF (Homo sapiens, UniProt O95238 1-335).
T9 sequence: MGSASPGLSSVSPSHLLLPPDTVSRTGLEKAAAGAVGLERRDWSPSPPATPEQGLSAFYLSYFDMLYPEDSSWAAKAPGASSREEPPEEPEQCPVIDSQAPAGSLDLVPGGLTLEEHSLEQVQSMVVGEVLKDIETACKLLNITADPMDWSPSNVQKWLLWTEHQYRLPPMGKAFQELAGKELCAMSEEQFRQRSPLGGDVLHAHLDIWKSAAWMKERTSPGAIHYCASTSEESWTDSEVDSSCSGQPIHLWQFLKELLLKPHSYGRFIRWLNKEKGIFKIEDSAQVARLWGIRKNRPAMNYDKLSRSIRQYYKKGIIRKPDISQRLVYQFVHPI
The following applies: protein: recombinant; tags: N-terminal GST; dsDNA, one strand shown. The essentials: as §1

For assay [15], the target named is T10, ETV7 (Homo sapiens, UniProt Q9Y603 1-341).
T10 sequence: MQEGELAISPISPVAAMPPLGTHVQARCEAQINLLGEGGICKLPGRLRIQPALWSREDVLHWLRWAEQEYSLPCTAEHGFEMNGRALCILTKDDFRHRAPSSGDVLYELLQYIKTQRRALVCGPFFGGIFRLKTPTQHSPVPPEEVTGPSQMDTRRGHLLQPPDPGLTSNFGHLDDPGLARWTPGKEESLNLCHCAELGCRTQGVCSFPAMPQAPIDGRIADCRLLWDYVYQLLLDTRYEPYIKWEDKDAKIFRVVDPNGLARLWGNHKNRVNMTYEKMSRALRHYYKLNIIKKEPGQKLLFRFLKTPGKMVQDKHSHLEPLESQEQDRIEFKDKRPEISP
The following applies: protein: recombinant; tags: N-terminal GST; dsDNA, one strand shown. The essentials: as §1

The target of assay [16] is T11, ELF5 (Homo sapiens, UniProt Q9UKW6-2 1-255).
T11 sequence: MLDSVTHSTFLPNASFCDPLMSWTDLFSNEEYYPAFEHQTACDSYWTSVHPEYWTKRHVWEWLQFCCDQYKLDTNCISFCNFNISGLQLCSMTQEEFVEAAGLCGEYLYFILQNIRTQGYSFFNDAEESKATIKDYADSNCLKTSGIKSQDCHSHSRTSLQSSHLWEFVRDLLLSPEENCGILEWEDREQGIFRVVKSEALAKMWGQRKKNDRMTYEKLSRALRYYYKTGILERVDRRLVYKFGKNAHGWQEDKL
The following applies: protein: recombinant; tags: N-terminal GST; dsDNA, one strand shown. The essentials: as §1

Assay [17] has as its target T12, ETV3 (Homo sapiens, UniProt P41162-2 1-143).
T12 sequence: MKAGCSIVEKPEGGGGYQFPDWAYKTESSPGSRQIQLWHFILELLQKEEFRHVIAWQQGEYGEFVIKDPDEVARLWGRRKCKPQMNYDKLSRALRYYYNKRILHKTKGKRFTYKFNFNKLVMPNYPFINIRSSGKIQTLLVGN
The following applies: protein: recombinant; tags: N-terminal GST; dsDNA, one strand shown. A digest of the protocol:
as §1

Assay [18] deals with ETV6 (Homo sapiens, UniProt P41212 1-452). The following applies: protein: recombinant; tags: N-terminal GST; dsDNA, one strand shown. The essentials: as §1
ETV6, sequence (P41212 whole entry): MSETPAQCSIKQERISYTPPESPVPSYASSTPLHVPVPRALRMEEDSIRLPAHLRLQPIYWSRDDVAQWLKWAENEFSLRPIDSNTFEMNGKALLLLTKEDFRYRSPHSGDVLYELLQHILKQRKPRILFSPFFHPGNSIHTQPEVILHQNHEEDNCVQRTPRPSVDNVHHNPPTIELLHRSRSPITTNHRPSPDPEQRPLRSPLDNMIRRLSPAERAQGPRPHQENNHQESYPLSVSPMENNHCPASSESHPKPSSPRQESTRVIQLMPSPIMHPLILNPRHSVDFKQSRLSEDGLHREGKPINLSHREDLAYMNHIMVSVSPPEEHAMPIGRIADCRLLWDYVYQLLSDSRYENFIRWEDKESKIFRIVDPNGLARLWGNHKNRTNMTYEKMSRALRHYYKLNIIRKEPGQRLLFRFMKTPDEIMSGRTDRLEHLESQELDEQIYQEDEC

CRX, sequence (O43186 whole entry): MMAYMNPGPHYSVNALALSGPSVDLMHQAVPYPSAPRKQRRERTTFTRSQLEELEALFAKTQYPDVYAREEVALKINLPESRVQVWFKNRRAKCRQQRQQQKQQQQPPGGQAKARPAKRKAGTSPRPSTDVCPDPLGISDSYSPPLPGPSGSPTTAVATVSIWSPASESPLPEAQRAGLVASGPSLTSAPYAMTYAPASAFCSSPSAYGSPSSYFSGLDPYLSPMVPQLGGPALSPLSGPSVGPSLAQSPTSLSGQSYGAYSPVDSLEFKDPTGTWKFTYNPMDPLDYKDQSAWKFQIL
ELF4, sequence (Q99607 whole entry): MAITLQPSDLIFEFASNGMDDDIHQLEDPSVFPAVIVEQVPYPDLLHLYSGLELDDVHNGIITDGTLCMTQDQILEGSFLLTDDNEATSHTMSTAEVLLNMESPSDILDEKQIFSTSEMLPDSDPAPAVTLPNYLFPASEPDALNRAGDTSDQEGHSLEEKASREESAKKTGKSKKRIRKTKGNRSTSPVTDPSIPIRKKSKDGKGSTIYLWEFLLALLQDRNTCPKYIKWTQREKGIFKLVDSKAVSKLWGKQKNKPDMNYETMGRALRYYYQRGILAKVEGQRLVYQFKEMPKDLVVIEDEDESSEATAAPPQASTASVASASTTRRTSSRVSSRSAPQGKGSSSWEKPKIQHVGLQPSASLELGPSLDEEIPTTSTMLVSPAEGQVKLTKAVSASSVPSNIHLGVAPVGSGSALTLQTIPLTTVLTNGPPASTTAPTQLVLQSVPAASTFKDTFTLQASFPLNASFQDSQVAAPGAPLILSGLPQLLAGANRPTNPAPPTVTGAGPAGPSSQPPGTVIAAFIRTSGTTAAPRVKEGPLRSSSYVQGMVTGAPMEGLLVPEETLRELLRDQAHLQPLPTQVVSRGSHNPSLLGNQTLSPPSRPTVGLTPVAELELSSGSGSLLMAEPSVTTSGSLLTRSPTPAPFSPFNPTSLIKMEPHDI
ETV1, sequence (P50549 whole entry): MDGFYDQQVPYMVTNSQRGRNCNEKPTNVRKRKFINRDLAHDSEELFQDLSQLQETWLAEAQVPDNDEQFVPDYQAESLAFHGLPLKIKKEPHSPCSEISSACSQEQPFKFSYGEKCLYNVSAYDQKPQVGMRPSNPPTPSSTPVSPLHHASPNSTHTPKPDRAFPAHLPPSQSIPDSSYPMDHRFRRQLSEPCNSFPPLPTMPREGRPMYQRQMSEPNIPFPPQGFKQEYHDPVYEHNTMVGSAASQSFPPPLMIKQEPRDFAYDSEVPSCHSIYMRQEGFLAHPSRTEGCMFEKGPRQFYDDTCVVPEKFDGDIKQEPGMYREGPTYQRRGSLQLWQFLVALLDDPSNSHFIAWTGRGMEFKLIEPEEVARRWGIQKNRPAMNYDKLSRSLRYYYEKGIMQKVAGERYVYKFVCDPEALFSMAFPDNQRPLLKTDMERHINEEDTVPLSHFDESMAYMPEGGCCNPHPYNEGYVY
HSF1, sequence (Q00613 whole entry): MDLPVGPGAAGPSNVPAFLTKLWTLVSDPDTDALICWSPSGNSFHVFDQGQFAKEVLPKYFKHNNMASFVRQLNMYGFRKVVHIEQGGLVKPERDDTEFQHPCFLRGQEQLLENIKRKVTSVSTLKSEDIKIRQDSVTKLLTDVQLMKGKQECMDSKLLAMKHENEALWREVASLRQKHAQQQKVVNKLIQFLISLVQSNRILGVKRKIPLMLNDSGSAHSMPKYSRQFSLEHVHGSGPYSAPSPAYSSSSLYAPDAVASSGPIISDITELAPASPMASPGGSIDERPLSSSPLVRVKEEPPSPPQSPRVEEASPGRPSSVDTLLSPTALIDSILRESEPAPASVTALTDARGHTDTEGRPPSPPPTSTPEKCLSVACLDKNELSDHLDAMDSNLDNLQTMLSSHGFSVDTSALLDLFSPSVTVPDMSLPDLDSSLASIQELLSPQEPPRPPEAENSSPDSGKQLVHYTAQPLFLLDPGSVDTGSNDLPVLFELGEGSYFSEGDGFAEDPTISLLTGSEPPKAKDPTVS
ETV5, sequence (P41161 whole entry): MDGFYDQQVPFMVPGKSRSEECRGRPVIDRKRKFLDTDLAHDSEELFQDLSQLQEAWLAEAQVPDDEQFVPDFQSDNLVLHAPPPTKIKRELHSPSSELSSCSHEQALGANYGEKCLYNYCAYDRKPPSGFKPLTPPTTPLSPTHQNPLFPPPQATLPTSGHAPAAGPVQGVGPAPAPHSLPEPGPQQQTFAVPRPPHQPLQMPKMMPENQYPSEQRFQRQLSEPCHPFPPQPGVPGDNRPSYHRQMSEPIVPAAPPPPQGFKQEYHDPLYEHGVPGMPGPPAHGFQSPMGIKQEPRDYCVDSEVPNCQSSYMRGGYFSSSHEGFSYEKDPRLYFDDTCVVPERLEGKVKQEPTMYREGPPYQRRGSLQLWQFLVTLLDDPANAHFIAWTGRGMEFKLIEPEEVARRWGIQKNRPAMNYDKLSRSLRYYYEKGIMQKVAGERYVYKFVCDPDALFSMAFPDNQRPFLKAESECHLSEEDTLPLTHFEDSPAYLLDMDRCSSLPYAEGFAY

In the case of ATTGCA, the binding signal in assay [1] was 1.15 fold enrichment (6-mer frequency, TF over GST control); in assay [2] it was 1.17 fold enrichment (6-mer frequency, TF over GST control); in [3], 1.06 fold enrichment (6-mer frequency, TF over GST control); in [4] it was 1.1 fold enrichment (6-mer frequency, TF over GST control); in [5], 1.19 fold enrichment (6-mer frequency, TF over GST control); in assay [6], 1.28 fold enrichment (6-mer frequency, TF over GST control). In addition, the binding signal in assay [7] was 1.31 fold enrichment (6-mer frequency, TF over GST control); in assay [8], 1.13 fold enrichment (6-mer frequency, TF over GST control); in [9], 1.11 fold enrichment (6-mer frequency, TF over GST control); in assay [10] it was 1.17 fold enrichment (6-mer frequency, TF over GST control); in assay [11] it was 1.23 fold enrichment (6-mer frequency, TF over GST control); in assay [12], 1.19 fold enrichment (6-mer frequency, TF over GST control). Also, the binding signal is 1.15 fold enrichment (6-mer frequency, TF over GST control) in assay [13]; 1.18 fold enrichment (6-mer frequency, TF over GST control) in assay [14]; 1.17 fold enrichment (6-mer frequency, TF over GST control) in assay [15]; 1.16 fold enrichment (6-mer frequency, TF over GST control) in assay [16]; 1.09 fold enrichment (6-mer frequency, TF over GST control) in assay [17]; 1.21 fold enrichment (6-mer frequency, TF over GST control) in assay [18].

The record behind these values is article PMC7862700, “An all-to-all approach to the identification of sequence-specific readers for epigenetic DNA modifications on cytosine”.
